The campaign covered roughly 39,000 compounds. About 3,300 (8.5%) were called active. This is one part of a sample in which actives are shown more often than they occur.

This experiment has as its system HepG2. In words: cytotoxicity call (relative viability < 0.9). The settings on record: 10 µM.
For `COc1ccccc1CNC(=O)C[C@H]1C[C@@H]2c3cc(NC(=O)NC4CCCC4)ccc3O[C@@H]2[C@H](CO)O1`, the cytotoxicity call is “inactive”.
`C[C@@H]1CN([C@@H](C)CO)C(=O)Cc2cc(NC(=O)CCN3CCOCC3)ccc2O[C@H]1CN(C)Cc1ccc(C(=O)Nc2ccccc2N)cc1`: the cytotoxicity call was “inactive”.
Turning to `C[C@H]1CN([C@@H](C)CO)C(=O)c2cc(C#Cc3ccccc3F)cnc2O[C@@H]1CN(C)C(=O)Cc1cccnc1`, the cytotoxicity call is “inactive”.
`C[C@@H]1CN([C@@H](C)CO)C(=O)c2cc(Br)cnc2O[C@H]1CN(C)Cc1ccccc1C(=O)O`: the cytotoxicity call is “inactive”.
For `Cc1cccnc1[C@@H](NC(=O)C1CCN(Cc2ccc(Oc3ccccc3)cc2)CC1)c1ccc(F)cc1`, the cytotoxicity call was “inactive”.
Regarding `CC(C)C#Cc1cnc2c(c1)C(=O)N([C@@H](C)CO)C[C@H](C)[C@H](CN(C)S(=O)(=O)c1cn(C)cn1)O2`, the cytotoxicity call is “inactive”.
With `CC(N)(Cc1ccc(O)c(O)c1)C(=O)O` (stereo unspecified) [listing 2 of 2 here], the cytotoxicity call is “active”.
As to `Cn1nc(-c2ccccn2)nc2c(=O)n(C)c(=O)nc1-2`, the cytotoxicity call is “active”.
On to `C[C@@H]1CCCCO[C@@H](CN(C)C(=O)Cc2ccccc2)[C@@H](C)CN([C@H](C)CO)C(=O)c2cc(NC(=O)Nc3ccc(F)cc3)ccc2O1`, for which the cytotoxicity call is “inactive”.
With `C[C@@H]1CCCCO[C@@H](CN(C)CC2CC2)[C@H](C)CN([C@H](C)CO)C(=O)c2cc(NC(=O)Nc3cccc4ccccc34)ccc2O1`, the cytotoxicity call was “inactive”.
On to `C[C@H](CO)N1C[C@H](C)[C@H](CN(C)Cc2ccncc2)Oc2ccc(NC(=O)c3ccncc3)cc2C1=O`, for which the cytotoxicity call was “inactive”.
In the case of `O=C(Cn1cc(COc2ccc(-n3cccc3)cc2)nn1)NS(=O)(=O)c1ccccc1C(F)(F)F`, the cytotoxicity call was “inactive”.
As to `C[C@@H]1CN([C@H](C)CO)S(=O)(=O)c2ccc(-c3cccc(C(=O)N(C)C)c3)cc2O[C@@H]1CN(C)C(=O)Cc1ccccn1`, the cytotoxicity call is “inactive”.
As to `O=C(Nc1ccc(-c2nc3ccc(NC(=O)c4ccccc4[N+](=O)[O-])cc3[nH]2)cc1)c1ccccc1[N+](=O)[O-]`, the cytotoxicity call was “active”.
As to `COc1ccc(NC(=O)Nc2ccc3c(c2)C(=O)N([C@H](C)CO)C[C@H](C)[C@@H](CN(C)Cc2ccccc2)OCCCC[C@H](C)O3)cc1`, the cytotoxicity call was “inactive”.
In the case of `O=C(C[C@@H]1CC[C@@H]2[C@H](COC[C@@H](O)CN2C(=O)Nc2ccc(Cl)cc2)O1)NC1Cc2ccccc2C1`, the cytotoxicity call is “active”.
Turning to `NNC(=O)CN1CCCc2ccccc21`, the cytotoxicity call is “inactive”.
With `COc1ccc(NC(=O)N(C)C[C@@H]2Oc3cc(Br)ccc3S(=O)(=O)N([C@H](C)CO)C[C@H]2C)cc1`, the cytotoxicity call is “inactive”.
`C[C@@H]1CN([C@H](C)CO)C(=O)Cc2cc(NC(=O)Nc3ccc4c(c3)OCO4)ccc2O[C@@H]1CN(C)C(=O)Nc1ccc(C(F)(F)F)cc1`: the cytotoxicity call was “active”.
In the case of `COc1ccc(cc1)S(=O)(=O)N1CC[C@]2(CC1)CN([C@H](CO)c1c2c2ccc(cc2n1C)OC)C(=O)CN(C)C`, the cytotoxicity call is “active”.
The value for `C[C@@H]1CN([C@H](C)CO)C(=O)c2c(c3ccccc3n2C)-c2ccccc2CO[C@@H]1CN(C)C(=O)Nc1cccc(C(F)(F)F)c1` was “active”; that for `Cc1noc(C)c1S(=O)(=O)Nc1ccc2c(c1)CC(=O)N([C@H](C)CO)C[C@H](C)[C@@H](CN(C)Cc1ccccc1)O2` was “inactive”; that for `C[C@H](CO)N1C[C@H](C)[C@@H](CN(C)Cc2ccc(C(=O)Nc3ccccc3N)cc2)Oc2c(NC(=O)c3nc4ccccc4s3)cccc2C1=O` was “active”.
The value for `O=C(C[C@H]1C=C[C@@H](NC(=O)c2ccc(F)cc2)[C@H](CO)O1)NCc1ccncn1` was “inactive”; that for `C[C@@H]1CN([C@H](C)CO)C(=O)c2cc(NC(=O)Nc3cccc4ccccc34)ccc2O[C@@H]1CN(C)Cc1ccccc1` was “active”; that for `C[C@@H]1CN([C@H](C)CO)C(=O)c2cc(NS(=O)(=O)c3ccc(F)cc3)ccc2O[C@H]1CN(C)S(C)(=O)=O` was “inactive”.
For `C[C@@H]1CN([C@H](C)CO)S(=O)(=O)c2ccc(C#Cc3ccccc3)cc2O[C@H]1CN(C)C(=O)CN(C)C`, the cytotoxicity call was “active”.
For `C[C@@H]1CCCCO[C@@H](CN(C)C(=O)Cc2ccccc2)[C@@H](C)CN([C@@H](C)CO)C(=O)c2cc(NC(=O)Nc3ccc(F)cc3)ccc2O1`, the cytotoxicity call is “inactive”.
The entry for `C=CCC[C@H](Cc1ccc(F)cc1)C(=O)OC[C@@H](Cc1c[nH]c2ccccc12)NC(=O)[C@@H](CC=C)CC(=O)N[C@@H](CO)Cc1ccccc1` is “inactive”.
Turning to `COc1cccc(S(=O)(=O)N(C)C[C@@H]2Oc3ncc(-c4ccc(F)cc4)cc3C(=O)N([C@H](C)CO)C[C@@H]2C)c1`, the cytotoxicity call is “inactive”.
The value for `CC(C)(C)S(=O)N1Cc2cc(C(=O)N[C@@H]3CCN(Cc4ccccc4)C3)nc(-c3cccc(C#CCC4CCCC4)c3)c2[C@@H]1CCO` (stereo partly specified) was “inactive”.
The entry for `CC(C)C#Cc1ccc2c(c1)O[C@H](CN(C)S(=O)(=O)c1cn(C)cn1)[C@@H](C)CN([C@@H](C)CO)S2(=O)=O` is “inactive”; for `COc1ccc(CN(C)C[C@H]2Oc3c(NC(=O)Nc4ccc(C(F)(F)F)cc4)cccc3C(=O)N([C@@H](C)CO)C[C@H]2C)cc1` it is “active”.
Take `Cc1noc(C)c1NC(=O)Nc1ccc2c(c1)C(=O)N([C@H](C)CO)C[C@@H](C)[C@H](CN(C)C(=O)C1CCCCC1)OCCCC[C@@H](C)O2`: the cytotoxicity call was “inactive”.
With `C[C@H]1CCCCO[C@H](CN(C)Cc2ccc(C(F)(F)F)cc2)[C@@H](C)CN([C@@H](C)CO)C(=O)c2cc(NS(=O)(=O)c3ccccc3)ccc2O1`, the cytotoxicity call was “inactive”.
The value for `C[C@H](CO)N1C[C@H](C)[C@H](CN(C)C(=O)Nc2cccc3ccccc23)Oc2ncc(-c3ccc(F)cc3)cc2C1=O` was “inactive”; that for `O=C1NC(=O)[C@H]2[C@@H]1[C@H](c1ccccc1)N1[C@@H]3C(=O)NC(=O)[C@@H]3[C@H](c3ccccc3)N21` was “inactive”; that for `C/C=C(/C)C(=O)O[C@H]1[C@@H](OC(C)=O)[C@@]2(CO)[C@@H](O)C[C@@]3(C)C(=CC[C@H]4[C@@]5(C)CC[C@@H](O[C@H]6O[C@H](C(=O)O)[C@@H](O[C@H]7O[C@@H](CO)[C@@H](O)[C@@H](O)[C@@H]7O)[C@@H](O)[C@@H]6O[C@H]6O[C@@H](CO)[C@@H](O)[C@@H](O)[C@@H]6O)[C@@](C)(CO)[C@@H]5CC[C@]43C)[C@@H]2CC1(C)C` was “active”.
For the molecule `C[C@H]1CN([C@@H](C)CO)C(=O)Cc2cc(NC(=O)NC3CCCCC3)ccc2O[C@H]1CN(C)Cc1ccc(C(=O)Nc2ccccc2N)cc1`, the cytotoxicity call is “active”.
As for `COc1ccc(COC[C@]23Oc4ccccc4[C@H]([C@H]2CO[Si](C)(C)C(C)(C)C)N(C(=O)CC(C)=O)C(=O)N3C)cc1`, the cytotoxicity call was “inactive”.
As for `O=C1N[C@@H]2[C@@H]1[C@H]1C=C[C@H]2C1`, the cytotoxicity call is “inactive”.
Consider `C[C@@H]1CN([C@H](C)CO)C(=O)c2cc(NC(=O)Nc3ccc(C(F)(F)F)cc3)ccc2O[C@@H](C)CCCCO[C@H]1CN(C)C(=O)Nc1ccc(F)cc1`, for which the cytotoxicity call was “active”.
Take `COc1ccc(C2=N[C@H](c3ccc(Cl)cc3)[C@H](c3ccc(Cl)cc3)N2C(=O)N2CCNC(=O)C2)c(OC(C)C)c1`: the cytotoxicity call is “inactive”.
For the molecule `C[C@@H]1CCCCO[C@H](CN(C)C)[C@@H](C)CN([C@H](C)CO)C(=O)c2cc(NC(=O)CCCN(C)C)ccc2O1`, the cytotoxicity call is “inactive”.
The entry for `C[C@H]1O[C@@H](OC[C@H]2O[C@@H](Oc3c(-c4ccc(O)c(O)c4)oc4cc(O)cc(O)c4c3=O)[C@@H](O)[C@@H](O)[C@@H]2O)[C@@H](O)[C@@H](O)[C@@H]1O` is “inactive”; for `C[C@@H]1CCCCO[C@H](CN(C)C(=O)Nc2ccc(F)cc2)[C@@H](C)CN([C@H](C)CO)C(=O)c2cc(NS(=O)(=O)c3cccs3)ccc2O1` it is “inactive”; for `CN(C)CC#Cc1ccc([C@@H]2[C@H](CO)N3C(=O)CN(C(=O)CN(C)C)C[C@@H]23)cc1` it is “inactive”.
For `C[C@H]1CCCCO[C@@H](CN(C)C(=O)Nc2ccc3c(c2)OCO3)[C@@H](C)CN([C@@H](C)CO)C(=O)c2cc(NC(=O)Nc3ccc(F)cc3)ccc2O1`, the cytotoxicity call was “inactive”.
The entry for `C[C@@H]1CCCCO[C@@H](CN(C)CC2CC2)[C@H](C)CN([C@@H](C)CO)C(=O)c2cc(NC(=O)Nc3ccccc3)ccc2O1` is “inactive”.
For `C[C@@H]1CN([C@@H](C)CO)C(=O)c2c(c3ccccc3n2C)-c2ccccc2CO[C@H]1CN(C)C(=O)NC1CCCCC1`, the cytotoxicity call was “inactive”.
The entry for `Cc1noc(C)c1NC(=O)Nc1ccc2c(c1)C(=O)N([C@@H](C)CO)C[C@H](C)[C@H](CN(C)Cc1ccc(C(F)(F)F)cc1)OCCCC[C@@H](C)O2` is “inactive”; for `C[C@@H]1CCCCO[C@@H](CN(C)S(=O)(=O)c2ccc(Cl)cc2)[C@@H](C)CN([C@H](C)CO)C(=O)c2cc(NC(=O)CCC(F)(F)F)ccc2O1` it is “inactive”; for `CC(O)C(=O)O.CCOc1ccc2nc3cc(N)ccc3c(N)c2c1` it is “active”.
As for `C[C@@H]1CN([C@H](C)CO)C(=O)c2cc(NC(=O)C3CCCCC3)ccc2O[C@@H](C)CCCCO[C@H]1CN(C)C(=O)Cc1ccccc1`, the cytotoxicity call was “inactive”.
In the case of `CC(C)(C(=O)O)c1ccc([C@@H](O)CCCN2CCC(C(O)(c3ccccc3)c3ccccc3)CC2)cc1`, the cytotoxicity call is “inactive”.
Turning to `C=CC[C@H](CC(=O)N(CCO)Cc1ccccc1)C(=O)N[C@H](COC(=O)[C@H](CC=C)CC(=O)OC(C)(C)C)Cc1c[nH]c2ccccc12`, the cytotoxicity call is “inactive”.
For `COc1cccc2c1C(=O)c1c(O)c3c(c(O)c1C2=O)C[C@](O)(C(=O)CO)C[C@H]3O[C@H]1C[C@@H](N)[C@@H](O)[C@@H](C)O1`, the cytotoxicity call is “active”.
With `O=C(O)CCCCCCCCCCCC[C@@H]1C=CCC1`, the cytotoxicity call is “inactive”.
The value for `C[C@@H]1CN([C@@H](C)CO)C(=O)c2cccc(NS(=O)(=O)c3cccs3)c2O[C@H]1CN(C)S(=O)(=O)c1ccccc1` was “inactive”; that for `CC(N)(Cc1ccc(O)c(O)c1)C(=O)O` (stereo unspecified) [listing 1 of 2 here] was “inactive”; that for `COc1ccc(CN(C)C[C@H]2Oc3ccc(NC(=O)Nc4ccc(C(F)(F)F)cc4)cc3C(=O)N([C@@H](C)CO)C[C@H]2C)cc1` was “active”.
On to `COCC(=O)N(C)C[C@@H]1Oc2cc(C#C[C@H](C)O)ccc2S(=O)(=O)N([C@H](C)CO)C[C@@H]1C`, for which the cytotoxicity call was “inactive”.
`C[C@@H]1CN([C@@H](C)CO)C(=O)c2cccc(NC(=O)C3CCOCC3)c2O[C@H]1CN(C)C(=O)Nc1ccc2c(c1)OCO2`: the cytotoxicity call is “inactive”.
The entry for `Nc1cccc(-c2cccs2)c1` is “inactive”.
The entry for `C[C@@H]1CN([C@@H](C)CO)C(=O)Cc2cc(NS(=O)(=O)c3cn(C)cn3)ccc2O[C@H]1CN(C)C(=O)NC1CCCCC1` is “inactive”; for `O=C(O)c1ccc(OC[C@@H](O)CO[C@H](COc2ccc(C(=O)O)cc2)Cn2c3ccccc3c3ccccc32)cc1` it is “inactive”; for `COc1ccc(S(=O)(=O)N2C[C@H](O)COC[C@@H]3O[C@H](CC(=O)NCc4ccc(Cl)c(Cl)c4)CC[C@H]32)cc1` it is “inactive”.
Turning to `C[C@H]1CCCCO[C@H](CN(C)Cc2ccccc2)[C@@H](C)CN([C@@H](C)CO)C(=O)c2cc(NC(=O)Nc3ccccc3)ccc2O1`, the cytotoxicity call was “inactive”.
On to `COc1cc(/C=C/C(=O)O[C@H]2CC[C@]34C[C@]35CC[C@]3(C)[C@@H]([C@@H](C)CCC=C(C)C)CC[C@@]3(C)[C@@H]5CC[C@@H]4C2(C)C)ccc1O`, for which the cytotoxicity call is “inactive”.
The value for `C[C@H]1CN([C@@H](C)CO)C(=O)Cc2cc(NS(=O)(=O)c3ccc(F)cc3)ccc2O[C@@H]1CN(C)Cc1ccc(Oc2ccccc2)cc1` was “inactive”.
For the molecule `C[C@H](CO)N1C[C@H](C)[C@@H](CN(C)Cc2ccc(C(F)(F)F)cc2)Oc2ccc(NS(=O)(=O)c3ccc(Cl)cc3)cc2C1=O`, the cytotoxicity call was “active”.

The record behind these values is the antibiotic and cytotoxicity screens of Wong et al. (2023).
